The source made the active and inactive calls. How the calls were made is not given here.
biological target: Serine/threonine-protein kinase pim-1 (Homo sapiens) (UniProt P11309); assay: compound-induced PIM1 thermal stabilization – biophysical, human, melting temperature shift (AID 393); conditions: Thermal shift assay, stronger effect = higher value; at 10 µM, protein 2 µM, buffer 10 mM PIPES, pH 6.5, NaCl 150 mM unless noted
Sequence (P11309 whole entry, looked up): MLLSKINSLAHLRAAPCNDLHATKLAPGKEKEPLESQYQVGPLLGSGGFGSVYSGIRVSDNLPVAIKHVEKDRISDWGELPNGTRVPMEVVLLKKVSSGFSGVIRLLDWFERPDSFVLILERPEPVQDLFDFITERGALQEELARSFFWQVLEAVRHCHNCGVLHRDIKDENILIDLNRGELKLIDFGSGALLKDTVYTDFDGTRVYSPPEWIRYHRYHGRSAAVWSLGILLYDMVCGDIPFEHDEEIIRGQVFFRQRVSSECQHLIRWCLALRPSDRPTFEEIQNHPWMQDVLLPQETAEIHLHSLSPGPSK

Tm shift, active:
Fc1ccc(CNc2ccc3ncc(-c4ccco4)n3n2)cc1 6.35 Celsius [at 5 µM, protein 1 µM, buffer 10 mM HEPES]
FC(F)(F)Oc1cccc(-c2cnc3ccc(NC4CCOCC4)nn23)c1 9.75 Celsius
CC(=O)n1c(O)c(C2=NC(=S)NC2=O)c2ccccc21 3.17 Celsius
CCOc1c(Br)ccc2c1sc1nc[nH]c(=O)c12 3.5 Celsius
O=C(c1ccc(Nc2nccc(-c3cc4ccccc4s3)n2)cc1)N1CCC(N2CCCC2)CC1 3.7 Celsius [at 10 µM, protein 2 µM, buffer 10 mM Na Citrate, pH 6.5, NaCl 150 mM]
CC(=O)c1cccc(-c2cnc3ccc(N[C@H](CO)C(C)C)nn23)c1 7.4 Celsius
Fc1ccc(-c2cnc3ccc(NC4CCOCC4)nn23)cc1 7.86 Celsius
CCN(CC)CCNC(=O)c1c(C)[nH]c(/C=C2\C(=O)Nc3ccc(Cl)cc32)c1C 3.2 Celsius [at 10 µM, protein 2 µM, buffer 10 mM Na Citrate, pH 6.5, NaCl 150 mM]
COc1cncc(-c2cnc3ccc(NC4CCOCC4)nn23)c1 3.31 Celsius
CCn1c(O)c(C2=NC(=S)NC2=O)c2ccccc21 3.12 Celsius
Brc1c(Br)c(Br)c2n[nH]nc2c1Br 4.6 Celsius [at 10 µM, protein 2 µM, buffer 10 mM Na Citrate, pH 6.5, NaCl 150 mM]
O=c1cc(-c2ccc(O)cc2)oc2cc(O)cc(O)c12 3.4 Celsius [at 10 µM, protein 2 µM, buffer 10 mM Na Citrate, pH 6.5, NaCl 150 mM]
N=C(N)SCCCn1cc(C2=C(c3c[nH]c4ccccc34)C(=O)NC2=O)c2ccccc21 10.7 Celsius [at 10 µM, protein 2 µM, buffer 10 mM Na Citrate, pH 6.5, NaCl 150 mM]
O=C(O)c1cccc(-c2cnc3ccc(NCC4CC4)nn23)c1 3.62 Celsius
Nc1cccc(-c2cnn3ccc(Nc4cccc(Cl)c4)nc23)c1 6.21 Celsius
O=C1c2ccccc2-c2n[nH]c3cccc1c23 4.2 Celsius [at 10 µM, protein 2 µM, buffer 10 mM Na Citrate, pH 6.5, NaCl 150 mM]
CCC(CO)Nc1ccc2ncc(-c3ccc(OC)nc3)n2n1 (configuration not stated) 4.1 Celsius
O=c1[nH]c(O)c2c1c1c3ccccc3nc1n1cncc21 9.3 Celsius [at 10 µM, protein 2 µM, buffer 10 mM Na Citrate, pH 6.5, NaCl 150 mM]
O=Nc1c(-c2c(O)[nH]c3ccc(S(O)(O)O)cc23)[nH]c2ccccc12 4.2 Celsius [at 10 µM, protein 2 µM, buffer 10 mM Na Citrate, pH 6.5, NaCl 150 mM]
CC(C)(C)c1nc2c3cc[nH]c(=O)c3c3cc(F)ccc3c2[nH]1 4.9 Celsius [at 10 µM, protein 2 µM, buffer 10 mM Na Citrate, pH 6.5, NaCl 150 mM]
Oc1cccc(-c2cnc3ccc(NCC4CC4)nn23)c1 4.42 Celsius
CC(C)[C@@H](CO)Nc1ccc2ncc(-c3cccc(C(F)(F)F)c3)n2n1 8.83 Celsius
Clc1cccc(-c2cnc3ccc(NC4CCOCC4)nn23)c1 7.02 Celsius [at 10 µM, protein 3 µM, buffer 10 mM HEPES]
O=c1[nH]cnc2c1oc1ccc(Cl)cc12 3.41 Celsius
CCC(CO)Nc1ccc2ncc(-c3ccc(C(=O)O)cc3)n2n1 (configuration not stated) 5.19 Celsius
COc1cc(O)c2c(c1)oc(=O)c1c3cc(O)c(O)cc3oc21 3.8 Celsius [at 10 µM, protein 2 µM, buffer 10 mM Na Citrate, pH 6.5, NaCl 150 mM]
O=c1c(O)c(-c2ccc(O)c(O)c2)oc2cc(O)cc(O)c12 9.8 Celsius [at 10 µM, protein 2 µM, buffer 10 mM Na Citrate, pH 6.5, NaCl 150 mM]

Source: PubChem BioAssay AID393 (SGCOxCompounds, 2006)
